L3MBTL1 block = qHTS Assay for the Inhibitors of L3MBTL1; Potency, µM (highest dose often 57.1 µM), actives largely listed as inhibitors; 230,000 tested, 0.66% active; AlphaScreen L3MBTL1–H3K9me1 peptide binding; AID 485360, 2010; note: nearly all actives have a fitted effect of over 60% in size
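AlphaScreen assay: L3MBTL1 (50 nM final) was preincubated 30 min at room temperature with biotinylated H3(1-15)K9me1 peptide (75 nM final), then 30 min with library compounds; streptavidin donor and nickel chelate acceptor beads (10 ug/mL final) added, 30 min dark.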
G9a inh = qHTS Assay for Inhibitors of Histone Lysine Methyltransferase G9a. Potency, µM (doses to about 102 µM), hits mostly inhibitors. Histone-lysine N-methyltransferase EHMT2 (Homo sapiens), Q96KQ7. G9a H3K9 monomethylation, AlphaScreen, 2 h. 350,000 tested, 8.8% active; note: nearly all actives have a fitted effect of over 75% in size
Target sequence (Q96KQ7 913-1193 limits assumed): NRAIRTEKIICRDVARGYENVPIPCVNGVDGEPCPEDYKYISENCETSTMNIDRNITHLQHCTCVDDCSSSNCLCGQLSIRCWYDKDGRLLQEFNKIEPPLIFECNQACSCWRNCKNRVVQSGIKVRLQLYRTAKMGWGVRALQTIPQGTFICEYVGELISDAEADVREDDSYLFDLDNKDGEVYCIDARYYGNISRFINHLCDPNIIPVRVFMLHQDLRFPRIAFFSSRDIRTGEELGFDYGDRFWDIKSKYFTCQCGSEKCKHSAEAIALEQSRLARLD
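Quantitative HTS format: methyltransferase activity on a biotin-tagged H3K9 peptide is measured by AlphaScreen, using a rabbit anti-monomethyl-H3K9 antibody with streptavidin donor and anti-IgG acceptor beads. Final levels are 20 nM enzyme, 500 nM peptide, 20 uM SAM; 2 h RT.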
Sfp PPTase inh = qHTS Assay for Inhibitors of Bacillus subtilis Sfp phosphopantetheinyl transferase (PPTase); Biochemical Sfp PPTase activity, qHTS; 310,000 tested, 3.5% active; Potency, µM, hits mostly inhibitors; AID 1490, 2009; 4'-phosphopantetheinyl transferase ffp (Bacillus subtilis), Q9F4F7;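 note: the enzyme is Sfp with the accession as filed and its product quenches rhodamine fluorescence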
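Buffer: 50 mM Hepes-Na pH 7.6, 10 mM MgCl2, 0.01% Nonidet P-40, 0.01% BSA. Enzyme 15 nM, pre-exposed to compound 15 min; substrates then added and fluorescence change tracked over 30 min.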
BAZ2B inh = qHTS Assay for Inhibitors of BAZ2B. Bromodomain adjacent to zinc finger domain protein 2B (Homo sapiens), Q9UIF8. AlphaScreen BAZ2B-H3K14Ac peptide displacement. Potency, µM (titrated, usually from 114 µM), usual class: inhibitors. 360,000 tested, 4.4% active; note: nearly all actives have a fitted effect of over 60% in size
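AlphaScreen displacement of biotin-H3(5-23)K14Ac peptide (50 nM final) from BAZ2B (50 nM final) in PBS pH 7.4, 0.01% Tween-20; complex preformed 30 min RT, then compounds (top 110 uM) 30 min RT, beads 20 min dark.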
HP1b binding inh = HTS for Inhibitors of HP1-beta Chromodomain Interactions with Methylated Histone Tails. AlphaScreen HP1-beta / biotin-H3K9me3 peptide binding. Potency, µM (series often up to 114 µM), most hits filed as inhibitors. 390,000 tested, 0.56% active; note: nearly all actives have a fitted effect of over 70% in size
Target sequence (P83916 whole entry, looked up): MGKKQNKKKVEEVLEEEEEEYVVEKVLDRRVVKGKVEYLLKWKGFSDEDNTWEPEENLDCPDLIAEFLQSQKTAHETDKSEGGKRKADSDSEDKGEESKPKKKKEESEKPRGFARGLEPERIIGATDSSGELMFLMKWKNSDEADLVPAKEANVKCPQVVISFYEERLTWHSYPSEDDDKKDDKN
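AlphaScreen: HP1-beta (50 nM) preformed 30 min with biotin-H3(1-18)K9me3 peptide (50 nM) in PBS pH 7.4, 0.01% Tween-20. Compound added for 30 min at RT, then streptavidin donor/nickel chelate acceptor beads (10 ug/mL) for 30 min.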
JMJD2A Tudor = qHTS Assay for Inhibitors of JMJD2A-Tudor Domain; 390,000 tested, 4.4% active; Potency, µM (doses to about 114 µM), most hits filed as inhibitors; Lysine-specific demethylase 4A (Homo sapiens), O75164; AlphaScreen JMJD2A-Tudor / H3K4me3 peptide binding; AID 504339, 2011; note: nearly all actives have a fitted effect of over 50% in size
A number is an active result; n = inactive; u = inconclusive; x = not tested or not shown; ! = repeats disagree; [ ] = remark or other dose. Shown are actives, neighbours in structure and some others; about 12% of the full set was active somewhere. Calls come from the whole dose curve; as a rule, active = well fitted curve in the direction sought with a large enough effect; inconclusive = small, poorly fitted or top-dose-only effect, or another doubt; inactive = no such curve, though single readings can be large; an effect the other way counts as inactive or inconclusive.

SMILES	L3MBTL1 block	G9a inh	Sfp PPTase inh	BAZ2B inh	HP1b binding inh	JMJD2A Tudor
CC1(C)CC(=O)C(C(C2=C(O)CC(C)(C)CC2=O)c2ccco2)C(=O)C1 (configuration not stated)	n	35.5µM	u	n	n	n
CCN(CC)c1ccc(/C=N/NC(=O)c2c(Cl)cnn2C)c(O)c1	u	n	n	79µM	n	n
COc1ccc(CN2CCOCCOCCN(Cc3ccc(OC)cc3)CCOCCOCC2)cc1	n	x	n	n	n	n
CC(C)(C)C1CCC(=NNc2ccc(S(N)(=O)=O)cc2[N+](=O)[O-])CC1 (configuration not stated)	n	25.1µM	n	u	n	u
Cc1cnc(=O)[nH]c1SCc1cccc([N+](=O)[O-])c1	x	n	n	n	n	n
CC1CCCN(S(=O)(=O)c2ccc(C(=O)NC(C)c3ccccc3)cc2)C1 (configuration not stated)	n	17.8µM	x	n	n	n
CCOC(=O)N/N=C/c1ccc(N(CC)CC)cc1O	n	u	n	u	n	n
C=C(C)C1CC=C(C)/C(=N\NC(=O)CNc2cccc3ccccc23)C1 (configuration not stated)	n	10µM	n	n	n	n
COc1cc2c(cc1OC)CN(c1nc(CN3CCCCC3)nc3sc4c(c13)CCCC4)CC2	n	u	u	u	n	n
Cc1ccc(C(=O)Oc2oc(-c3ccccc3)nc2C=Nc2ccc(N(C)C)cc2)cc1	n	n	u	n	n	n
COc1cccc(CNC(=O)CCC2CCCN(C(=O)c3ccc(OC)o3)C2)c1 (configuration not stated)	n	x	50.1µM	n	n	n
CN(CCC1CCCCO1)C(=O)CCc1nnc(Cc2c[nH]c3ccccc23)o1 (configuration not stated)	x	79.4µM	n	n	n	n
CCOc1ccc(-c2nonc2NC(=O)c2oc3cc(C)ccc3c2C)cc1	x	n	x	n	n	n
Cc1cc(C)nc(SCC(=O)Nc2ccc3c(c2)OCO3)n1	x	x	n	n	n	n
O=S(=O)(Nc1cccc(-c2ccc(N3CCCCC3)nn2)c1)c1ccc(F)cc1F	x	u	x	n	n	n
N#Cc1ccc(CN2CCN(C(=O)CNC(=O)Cc3cccc4ccccc34)CC2)cc1	n	50.1µM	x	n	n	n
O=C(COC(=O)c1ccc(O)cc1)Nc1ccc2c(c1)OCO2	n	x	x	x	n	n
Cc1cc(C)c(NC(=O)CSc2nnc(-c3ccccn3)n2N)c(Cl)c1	28.2µM	n	n	14.1µM	n	44.7µM
COc1ccc(C(=O)Nc2cc(C(=O)c3ccccc3)c(C)oc2=O)cc1	n	8.9µM	10µM	u	u	u
COc1ccc(OC)c(NC(=S)Nc2ccccc2)c1	n	n	n	n	n	n
COc1cc(/C=C2/C(=O)ON=C2c2ccccc2)ccc1O	n	u	50µM	50µM	n	n
COc1ccc(/C=N/Nc2ccccc2C(=O)O)cc1Cn1cc([N+](=O)[O-])cn1	n	22µM	n	50µM	n	u
O=C1/C(=C\c2ccncc2)SC(=S)N1C1CCCCC1	n	u	n	n	n	n
COc1ccc(/C=C/C(=O)NC(=S)Nc2ccc(S(=O)(=O)Nc3ccc(OC)nn3)cc2)cc1	n	u	n	n	n	n
O=c1[nH]c(=O)n(C(c2ccccc2)(c2ccccc2)c2ccccc2)cc1N(CCO)CCO	x	x	x	x	n	n
SMILES	L3MBTL1 block	G9a inh	Sfp PPTase inh	BAZ2B inh	HP1b binding inh	JMJD2A Tudor
CC(C)[C@H](NC(=O)N1CC(=O)Nc2ccccc21)C(=O)N1CCC[C@@H]1C(=O)O	x	x	n	n	n	n
CCN(CC)S(=O)(=O)c1ccc(C(=O)OCC(=O)NCc2ccco2)cc1	n	u	n	50µM	n	u
O=C(CCC1CCCN(C(=O)C2CCCC2)C1)NCc1ccc(F)c(F)c1 (configuration not stated)	n	n[12.7 µM]	n	n	n	n
C=CCc1ccccc1OCC(=O)O	x	n	n	n	n	n
CCC1(c2ccccc2)NC(=O)N(CC(=O)Nc2ccc(S(=O)(=O)NC3=NCCCCC3)cc2)C1=O (configuration not stated)	n	50µM	x	n	n	n
O=C(NCc1ccco1)c1cc2cc(Br)ccc2o1	x	8.9µM	20µM	u	u	u
CCS(=O)(=O)c1ccc(OC)c(N=Nc2ccc(O)c3ncccc23)c1	x	14.1µM	n	8.91µM	n	39.8µM
COc1ccc(-n2cc(C(=O)N(CCN(C)C)Cc3ccccc3)c3ccccc3c2=O)cc1	x	n	x	n	n	u
O=C1N(Cc2cccnc2)C[C@@H]2C[C@@H](c3ccc(C(F)(F)F)cc3)N3CCC[C@@]123	n	u	n	n	n	n
O=C(NC(=S)Nc1ccccn1)c1cncc(Br)c1	n	u	n	n	n	n
Cc1c(C#N)c(NC(=O)CCl)n(Cc2ccccc2)c1C	x	56µM	n	u	n	n
Cc1[nH]c2ccccc2c1CN1CCc2ccccc2C1	x	13µM	n	u	n	40µM
S=C(Nc1ccc(Cl)cc1Cl)Nn1cnnc1	n	u	12.6µM	n	n	n
CCCc1cc(=O)[nH]c2nnc(SCC(=O)Nc3nnc(CC)s3)n12	n	n[12.7 µM]	x	n	n	25µM
Cc1ccc(-c2nc3cc(C(C)C)ccc3o2)cc1NC(=O)c1cc([N+](=O)[O-])ccc1N1CCOCC1	x	n	x	89µM	n	n
Cc1ccc(C)c(NC(=O)c2cc(-c3cc(C)c(C)cc3O)n[nH]2)c1	x	n	n	n	n	n
CC(C)C[C@@H](CC(=O)N[C@@H](CCC(=O)O)CC(=O)O)NC(=O)[C@@H]1CCCC[C@H]1NC(=O)C[C@H](CCCN)NC(=O)C[C@H](Cc1c[nH]c2ccccc12)NC(=O)[C@@H]1CCCC[C@H]1N	x	x	n	x	x	x
O=C(CN1CCN(CC(=O)c2ccc(F)cc2)CC1)Nc1ccccc1Cl	n	7.08µM	n	n	n	n
COc1ccc(N=C2NC(=O)S/C2=C\c2ccc(N(C)C)cc2)cc1	n	n	n	n	n	n
COc1cc(C(=O)NNC(=S)NC(=O)c2ccc3c(c2)OCO3)cc(OC)c1OC	x	13µM	n	n	n	n
CC(=O)N1CCN(c2ccc(NCc3ccc(C)s3)cc2)CC1	u	45µM	50µM	n	n	u
O=C(NC1(C(F)(F)F)C(=O)Nc2c1c(=O)[nH]c(=O)n2Cc1ccco1)C1CCCCC1 (configuration not stated)	x	79.4µM	n	n	n	79.4µM
COCc1nn2c(=O)cc(N3CCNCC3)nc2s1	x	x	x	x	x	n

Compound activity from PubChem BioAssay.
